Experiment [1] concerns the target Aldehyde dehydrogenase, mitochondrial (Homo sapiens) (UniProt P05091). Put plainly: qHTS for Inhibitors of the Aldehyde Dehydrogenase Family (ALDH2) Primary screen (AID 2061308). Note: nearly all actives have a fitted effect of over 55% in size. Note: potency is the fitted concentration of half-maximal effect.
In experiment [2] the target is Retinaldehyde dehydrogenase 3 (Homo sapiens) (UniProt P47895). Put plainly: qHTS for Inhibitors of the Aldehyde Dehydrogenase Family (ALDH1A3) Confirmatory screens (AID 2061311). Note: nearly all actives have a fitted effect of over 60% in size. Note: potency is the fitted concentration of half-maximal effect.
Experiment [3] deals with Retinal dehydrogenase 2 (Homo sapiens) (UniProt O94788). Put plainly: qHTS for Inhibitors of the Aldehyde Dehydrogenase Family (ALDH1A2) Confirmation screens (AID 2061314). Note: potency is the fitted concentration of half-maximal effect; nearly all actives have a fitted effect of over 65% in size.
Experiment [4] concerns the target Retinaldehyde dehydrogenase 3 (Homo sapiens) (UniProt P47895). Put plainly: qHTS for Inhibitors of the Aldehyde Dehydrogenase Family (ALDH1A3) Primary screen (AID 2061315).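 Note: plate controls were DMSO vehicle for no effect and reference inhibitor for full effect.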
Experiment [5] has as its target Aldehyde dehydrogenase 1A1 (Homo sapiens) (UniProt P00352). Put plainly: qHTS for Inhibitors of the Aldehyde Dehydrogenase Family (ALDH1A1) Confirmatory screens (AID 2061316). Note: nearly all actives have a fitted effect of over 65% in size. Note: potency is the fitted concentration of half-maximal effect.
A short description of experiment [6]: BET inhibitor-based combinations targeting novel dependencies in MECOM-rearranged (r) AML: SET-2 cell line (AID 2202231).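 Note: plate controls were DMSO treated cells for no effect and wells without cells for full effect; nearly all actives have a fitted effect of over 35% in size.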 Particulars: SET-2 AML cells viability, CellTiter-Glo luminescence, 48 h; viability: active compounds read low, series mostly up to about 46 µM. The essentials:
(§1)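 Each compound was tested at eleven concentrations on cells seeded at 500/well. After two days' incubation, ATP-based luminescence reported viability; responses relative to DMSO and blank wells yielded AUC and cell-line-centred Z-AUC.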

A short description of experiment [7]: BET inhibitor-based combinations targeting novel dependencies in MECOM-rearranged (r) AML: OCI-AML3 cell line (AID 2202232).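 Note: series mostly up to about 46 µM; plate controls were DMSO vehicle wells for no effect and wells without cells for full effect; nearly all actives have a fitted effect of over 35% in size.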 Particulars: Potency: OCI-AML3 viability. Summed up:
as §1

A short description of experiment [8]: BET inhibitor-based combinations targeting novel dependencies in MECOM-rearranged (r) AML: MV-4-11 cell line (AID 2202233).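 Note: plate controls were DMSO for no effect and blank wells for full effect; nearly all actives have a fitted effect of over 45% in size.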 Summed up:
(§2)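 First, 500 cells per well were seeded; next, drugs were pinned as 11-point doses; then plates sat 48 hr in the incubator; finally CellTiter-Glo was added and luminescence read, with AUC and Z-AUC computed.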

Experiment [9] is described as follows: BET inhibitor-based combinations targeting novel dependencies in MECOM-rearranged (r) AML: UCSD-AML1 cell line (AID 2202235).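 Note: series mostly up to about 46 µM; plate controls were DMSO vehicle wells for no effect and blank wells for full effect; nearly all actives have a fitted effect of over 40% in size.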 Summed up:
as §2

A short description of experiment [10]: BET inhibitor-based combinations targeting novel dependencies in MECOM-rearranged (r) AML: AML-191 cell line (AID 2202236;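 note: plate controls were vehicle wells for no effect and wells without cells for full effect; nearly all actives have a fitted effect of over 35% in size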). Summed up: as §1
The nature of experiment [11]: BET inhibitor-based combinations targeting novel dependencies in MECOM-rearranged (r) AML: AML-194 cell line (AID 2202237;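 note: plate controls were vehicle wells for no effect and wells without cells for full effect; nearly all actives have a fitted effect of over 40% in size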). Summed up:
as §1

Experiment [12] has as its target Retinaldehyde dehydrogenase 3 (Homo sapiens) (UniProt P47895). Put plainly: qHTS for Inhibitors of the Aldehyde Dehydrogenase Family (ALDH1A3) Validation screen (AID 2061312). Note: nearly all actives have a fitted effect of over 45% in size. Note: potency is the fitted concentration of half-maximal effect.

Results filed as inconclusive are left out. Unmarked numbers belong to inactive results. The source made the active and inactive calls. Calls come from the whole dose curve; as a rule, active = well fitted curve in the direction sought with a large enough effect; inconclusive = small, poorly fitted or top-dose-only effect, or another doubt; inactive = no such curve, though single readings can be large; an effect the other way counts as inactive or inconclusive.

Turning to `COc1ccc(CNc2ccc(S(=O)(=O)Nc3nccs3)cc2)cc1O`, the Potency entry in experiment [1] and in experiment [4] was “inactive” in each case. Also, the Potency in experiment [2] was 5.65 µM (active); in experiment [3], 6.34 µM (active); in experiment [5], 7.12 µM (active).

`COc1cccc(CNc2ccc(S(=O)(=O)Nc3cccc4ccncc34)cc2)c1O`: the Potency entry in [1], in [4] and in experiment [5] was “inactive” each time. The Potency in experiment [2] is 22.5 µM (active).

With `COCCOc1cnc2ccn([C@H](C)c3nnc4c(F)cc(-c5cnn(C)c5)cn34)c(=O)c2c1`, the Potency entry in experiment [1], in experiment [4], in experiment [7], in [8], in [9] and in [10] was “inactive” in each case. Moreover, the Potency entry in experiment [11] was “inactive”. Besides, the Potency in [2] is 12.7 µM (active); in [5], 25.2 µM (active). For the same compound, the viability in [6] was 70.9%.

With `COc1ccc(NC(=O)Nc2ccc(-c3nc4ccccc4[nH]3)cc2)cc1OC`, the Potency entry in experiment [1], in [2] and in experiment [4] was “inactive” in each case.

As for `Cc1cc(C)nc(NC(=S)N2CCN(c3cccc4[nH]ccc34)CC2)c1`, the Potency result in [1] and in [4] was “inactive” each time. Also, the Potency is 7.12 µM (active) in experiment [2] and 8.96 µM (active) in [5].

With `CCS(=O)(=O)N(Cc1cccnc1)c1cccc(-c2ccc(C#N)cc2)c1`, the Potency result in [1] was “inactive”. In addition, the Potency in experiment [12] was 6.31 µM (active).

Turning to `CCc1cnn2c(NCc3ccc[n+]([O-])c3)cc(N3CCCCC3CCO)nc12` (stereo not given), the Potency entry in [1], in experiment [12] and in experiment [4] was “inactive” throughout.

With `CC(=O)c1c(OCCN2CCCCC2)c(OCCC(C)c2ccc(F)cc2)c2oc(C)nc2c1C` (stereo not given), the Potency result in experiment [1], in experiment [12] and in [4] was “inactive” each time.

For the compound `O=C(NCCCN1CCNCC1)c1cccc(-c2cc(O)c3ncccc3c2)c1`, the Potency entry in [1], in [4] and in [5] was “inactive” throughout. The Potency in experiment [2] is 10.1 µM (active).

Regarding `CC(C)(C)c1ccc(CN2CCN(C(c3ccccc3)c3ccc(Cl)cc3)CC2)cc1` (stereo not given), the Potency result in experiment [1] and in experiment [4] was “inactive” throughout. Moreover, the Potency in [12] is 31.6 µM (active).

Consider `CC(=O)Nc1nc2c(Oc3cc(-c4ccc(C(F)(F)F)cc4)ncn3)cccc2s1`, for which the Potency result in experiment [1], in experiment [12] and in experiment [4] was “inactive” in each case.

For the compound `Cc1cc(C)nc(NC(=S)N2CCN(c3ccc4nonc4c3)CC2)c1`, the Potency result in [1] and in experiment [4] was “inactive” in each case. Besides, the Potency was 15.9 µM (active) in [2] and 11.3 µM (active) in experiment [5].

In the case of `O=C(CCCCCCC(=O)Nc1ccc(C2OC(CSc3nc(-c4ccccc4)c(-c4ccccc4)o3)CC(c3ccc(CO)cc3)O2)cc1)NO` (stereo not given), the Potency entry in experiment [1] is “inactive”. Besides, in experiment [12], the Potency was 10 µM (active).

For `CC1(C)N=C(Nc2nc3ccccc3o2)NC2=C1C(=O)CCC2`, the Potency entry in [1], in experiment [2] and in experiment [4] was “inactive” in each case.

On to `CC1CCN(C(c2ccc(F)cc2)c2ccc(C(C)C(=O)O)cc2-c2ccc(C(F)(F)F)cc2)CC1` (stereo not given), for which the Potency entry in experiment [1], in experiment [12] and in experiment [4] was “inactive” throughout.

For the compound `N#Cc1ccc2[nH]c(O)c(-c3ccc(CN4CCOCC4)cn3)c2c1`, the Potency entry in experiment [1] is “inactive”. Further, the Potency in experiment [12] was 10 µM (active).

Consider `Cc1ccc(S(=O)(=O)Nc2ccc(NS(=O)(=O)c3ccc(C)cc3)c3ncccc23)cc1`, for which the Potency entry in experiment [1], in [4] and in [5] was “inactive” in each case. In experiment [2], the Potency is 15.9 µM (active).

Regarding `O=C(NC1CCN(CCCCC2(C(=O)NCC(F)(F)F)c3ccccc3-c3ccccc32)CC1)c1ccccc1-c1ccc(C(F)(F)F)cc1`, the Potency result in [1], in [12] and in experiment [4] was “inactive” throughout.

With `CN(C)CC(=O)Nc1ccc2[nH]c(=O)c3ccccc3c2c1`, the Potency result in [1], in [12] and in [4] was “inactive” in each case.

On to `Cc1ccnc(NC(=S)N2CCN(c3ccc4ccccc4n3)CC2)c1`, for which the Potency in experiment [1] is 2.82 µM (active); in [2], 11.3 µM (active); in experiment [5], 3.18 µM (active).

Take `C[C@@H](NC(=O)C(=O)c1c[nH]c2ccc([N+](=O)[O-])cc12)c1ccccc1`: the Potency result in [1], in experiment [12] and in experiment [4] was “inactive” throughout.

Turning to `Cc1ccc(NC(=O)CN2C(=O)N/C(=C\c3ccco3)C2=O)cc1`, the Potency entry in experiment [1] and in [4] was “inactive” each time. Moreover, the Potency in experiment [2] is 4.49 µM (active).

In the case of `Cc1cnc(-c2ccccc2N(C)C)nc1NCc1ccc(-c2cccnc2)cc1`, the Potency result in experiment [1] and in [4] was “inactive” in each case. Besides, the Potency in experiment [2] was 3.55 µM (active); in experiment [5] it was 14.2 µM (active).

`Cc1cc(C)nc(NCc2ccc(O)c3ncccc23)c1`: the Potency in experiment [1] was 11.2 µM (active); in [2] it was 5.04 µM (active); in [5], 11.3 µM (active).

Consider `CCOC(=O)c1[nH]c2c(c1C)C(=O)CC(c1ccco1)C2` (stereo not given), for which the Potency result in experiment [1] and in [4] was “inactive” throughout. Also, the Potency is 12.7 µM (active) in experiment [2] and 2.52 µM (active) in experiment [5].

Consider `CC(=O)OC12COC1CC(O)C1(C)C(=O)C(O)C3=C(C)C(OC(=O)C(O)C(NC(=O)OC(C)(C)C)c4ccccc4)CC(O)(C(OC(=O)c4ccccc4)C21)C3(C)C` (stereo not given), for which the Potency entry in experiment [1], in experiment [12] and in experiment [4] was “inactive” throughout.

With `CC(C)Oc1ccc(C(=O)NC(CNC(=O)CN(C)C)Cc2ccc(-c3cn4cccc(C(C)O)c4n3)cc2)cc1Cl` (stereo not given), the Potency result in [1], in [12] and in experiment [4] was “inactive” in each case.

Turning to `Cc1ccc2nc3sc(C(=O)N4CCOCC4)cc3cc2c1`, the Potency entry in experiment [1] and in experiment [4] was “inactive” each time. In addition, in [2], the Potency was 25.2 µM (active).

For the compound `CN(C)CCN(Cc1ccccc1)C(=O)c1cc(-c2ccc(F)cc2)n2nc(C(C)(C)C)cc2n1`, the Potency entry in experiment [1], in [12] and in experiment [4] was “inactive” in each case.

(Values after PubChem BioAssay (NCATS).)
